Assays:
Assay in all cases: log2 ratio of Biotin-Ahx-Ub-VS probe labelling (fragment/DMSO); higher = less target engagement (more negative = stronger competition), active = hit call of the paper (q ≤ 0.05, log2 ratio ≤ -1)
Conditions in all cases: compound concentration: 200 uM; treatment time: 3 h
USP34 = USP34 (UniProt Q70CQ2)
Summary of the method: (§1)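 HEK293T lysate (495 µg per sample, in Tris/CHAPS/IGEPAL buffer with protease inhibitors) was exposed in triplicate for 3 h to fragment at 200 µM or to vehicle, then to Biotin-Ahx-Ub-VS at 0.5 µM final for 1 h. Labelled DUBs were enriched on NeutrAvidin, digested with LysC and trypsin, and analysed by diaPASEF LC-MS/MS. Spectronaut label-free quantities were normalised to the global median, and values are average log2 ratios of fragment over vehicle from an unpaired t-test. Only proteins with ≥2 unique peptides were used.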

USP36 = molecular target: T1, USP36 (UniProt Q9P275)
T1 sequence (whole entry): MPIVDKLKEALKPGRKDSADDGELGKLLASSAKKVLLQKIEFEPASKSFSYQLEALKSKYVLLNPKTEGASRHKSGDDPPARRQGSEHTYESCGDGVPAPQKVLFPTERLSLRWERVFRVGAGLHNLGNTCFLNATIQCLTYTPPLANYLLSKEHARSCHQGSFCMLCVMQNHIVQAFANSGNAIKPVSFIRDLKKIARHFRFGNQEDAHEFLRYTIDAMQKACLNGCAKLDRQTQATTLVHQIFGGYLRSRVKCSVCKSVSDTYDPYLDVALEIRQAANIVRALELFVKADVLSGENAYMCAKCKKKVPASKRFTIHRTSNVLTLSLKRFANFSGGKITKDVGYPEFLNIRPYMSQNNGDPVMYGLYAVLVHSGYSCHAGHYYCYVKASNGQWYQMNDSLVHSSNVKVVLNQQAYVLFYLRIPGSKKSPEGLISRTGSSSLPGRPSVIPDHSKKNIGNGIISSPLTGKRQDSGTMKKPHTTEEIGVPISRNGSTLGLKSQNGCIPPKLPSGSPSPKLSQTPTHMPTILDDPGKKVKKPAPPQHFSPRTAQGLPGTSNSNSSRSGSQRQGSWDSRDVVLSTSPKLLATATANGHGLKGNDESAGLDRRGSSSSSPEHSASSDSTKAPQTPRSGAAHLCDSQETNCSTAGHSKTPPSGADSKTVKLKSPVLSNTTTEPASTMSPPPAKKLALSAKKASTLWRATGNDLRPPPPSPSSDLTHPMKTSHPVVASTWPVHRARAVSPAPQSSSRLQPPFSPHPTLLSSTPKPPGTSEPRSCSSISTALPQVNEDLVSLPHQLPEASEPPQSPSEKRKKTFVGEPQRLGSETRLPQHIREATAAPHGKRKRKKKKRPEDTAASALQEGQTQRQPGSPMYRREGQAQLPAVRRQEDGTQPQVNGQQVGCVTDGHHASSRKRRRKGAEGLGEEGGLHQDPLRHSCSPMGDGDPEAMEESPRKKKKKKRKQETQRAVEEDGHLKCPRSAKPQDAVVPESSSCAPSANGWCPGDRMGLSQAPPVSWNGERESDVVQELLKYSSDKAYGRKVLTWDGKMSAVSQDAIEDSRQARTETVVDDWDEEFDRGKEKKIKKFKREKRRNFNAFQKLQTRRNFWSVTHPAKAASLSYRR
Summary of the method: as §1

USP38 = molecular target: T2, USP38 (UniProt Q8NB14)
T2 sequence (whole entry): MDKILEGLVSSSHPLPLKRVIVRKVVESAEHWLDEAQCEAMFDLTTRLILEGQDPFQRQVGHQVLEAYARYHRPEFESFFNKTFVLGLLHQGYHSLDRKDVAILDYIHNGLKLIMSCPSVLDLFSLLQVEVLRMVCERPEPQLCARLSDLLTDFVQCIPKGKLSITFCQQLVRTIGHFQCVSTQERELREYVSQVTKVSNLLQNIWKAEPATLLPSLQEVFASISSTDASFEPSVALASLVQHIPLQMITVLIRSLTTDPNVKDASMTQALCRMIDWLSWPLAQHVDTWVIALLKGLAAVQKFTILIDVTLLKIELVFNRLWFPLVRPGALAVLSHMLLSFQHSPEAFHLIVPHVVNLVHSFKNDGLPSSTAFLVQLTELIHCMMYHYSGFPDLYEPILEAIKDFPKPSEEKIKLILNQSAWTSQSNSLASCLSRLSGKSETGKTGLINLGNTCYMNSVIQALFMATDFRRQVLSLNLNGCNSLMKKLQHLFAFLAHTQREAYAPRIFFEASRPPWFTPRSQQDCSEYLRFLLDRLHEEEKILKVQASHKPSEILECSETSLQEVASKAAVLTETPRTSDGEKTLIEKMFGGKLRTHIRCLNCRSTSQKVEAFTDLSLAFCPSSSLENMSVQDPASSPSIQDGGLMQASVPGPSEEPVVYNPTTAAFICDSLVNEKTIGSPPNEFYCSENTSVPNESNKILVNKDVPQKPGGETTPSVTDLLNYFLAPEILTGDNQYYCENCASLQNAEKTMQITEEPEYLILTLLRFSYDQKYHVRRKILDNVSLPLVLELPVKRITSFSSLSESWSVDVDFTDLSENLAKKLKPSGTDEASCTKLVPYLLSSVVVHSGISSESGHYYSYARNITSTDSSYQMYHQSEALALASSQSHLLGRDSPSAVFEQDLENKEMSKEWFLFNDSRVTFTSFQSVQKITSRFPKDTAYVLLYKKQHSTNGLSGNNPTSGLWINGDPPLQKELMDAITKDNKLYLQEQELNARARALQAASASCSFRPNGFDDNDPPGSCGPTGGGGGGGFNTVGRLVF
Summary of the method: as §1

USP39 = molecular target: T3, USP39 (UniProt Q53GS9)
T3 sequence (whole entry): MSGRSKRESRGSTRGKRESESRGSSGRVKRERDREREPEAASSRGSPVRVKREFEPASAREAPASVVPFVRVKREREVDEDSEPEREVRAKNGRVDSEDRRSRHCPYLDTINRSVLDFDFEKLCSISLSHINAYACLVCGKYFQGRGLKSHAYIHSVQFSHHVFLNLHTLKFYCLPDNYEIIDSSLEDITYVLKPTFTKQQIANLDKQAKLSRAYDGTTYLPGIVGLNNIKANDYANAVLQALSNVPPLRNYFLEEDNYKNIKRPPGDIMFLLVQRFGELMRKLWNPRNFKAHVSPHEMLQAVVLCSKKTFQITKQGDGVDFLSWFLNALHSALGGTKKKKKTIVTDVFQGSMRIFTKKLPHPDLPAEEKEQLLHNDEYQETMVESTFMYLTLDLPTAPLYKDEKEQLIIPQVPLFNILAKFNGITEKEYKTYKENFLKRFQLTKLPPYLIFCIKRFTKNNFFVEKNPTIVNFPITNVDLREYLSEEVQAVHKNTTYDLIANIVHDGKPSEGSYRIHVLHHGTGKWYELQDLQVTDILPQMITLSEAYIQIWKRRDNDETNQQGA
Summary of the method: as §1

USP4 = molecular target: T4, USP4 (UniProt Q13107)
T4 sequence (whole entry): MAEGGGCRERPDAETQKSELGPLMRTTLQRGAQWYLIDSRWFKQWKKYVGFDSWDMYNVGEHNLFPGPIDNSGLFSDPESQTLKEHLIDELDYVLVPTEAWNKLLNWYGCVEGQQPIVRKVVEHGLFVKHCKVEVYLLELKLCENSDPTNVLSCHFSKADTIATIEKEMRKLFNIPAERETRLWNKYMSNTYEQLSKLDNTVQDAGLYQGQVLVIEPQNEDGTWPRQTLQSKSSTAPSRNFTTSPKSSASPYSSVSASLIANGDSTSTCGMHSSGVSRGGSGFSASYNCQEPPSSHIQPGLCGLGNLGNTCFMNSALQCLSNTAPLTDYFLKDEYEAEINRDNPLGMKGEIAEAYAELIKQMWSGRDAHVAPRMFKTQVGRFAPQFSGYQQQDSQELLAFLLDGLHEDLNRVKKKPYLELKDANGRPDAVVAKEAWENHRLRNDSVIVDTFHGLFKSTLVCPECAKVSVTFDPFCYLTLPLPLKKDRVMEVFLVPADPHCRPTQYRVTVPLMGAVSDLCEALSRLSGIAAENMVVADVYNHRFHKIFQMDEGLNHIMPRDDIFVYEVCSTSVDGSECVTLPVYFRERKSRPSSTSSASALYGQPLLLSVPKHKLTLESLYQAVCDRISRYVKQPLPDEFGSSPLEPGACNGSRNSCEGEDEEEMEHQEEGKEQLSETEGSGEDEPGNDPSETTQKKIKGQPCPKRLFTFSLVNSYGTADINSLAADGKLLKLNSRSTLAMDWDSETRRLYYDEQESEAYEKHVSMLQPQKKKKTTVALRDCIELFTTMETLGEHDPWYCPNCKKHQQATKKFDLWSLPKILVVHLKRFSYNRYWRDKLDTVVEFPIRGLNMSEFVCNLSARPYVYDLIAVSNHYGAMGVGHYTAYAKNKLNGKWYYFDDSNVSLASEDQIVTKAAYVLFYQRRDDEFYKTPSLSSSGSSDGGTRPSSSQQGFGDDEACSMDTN
Summary of the method: as §1

Measured: log2 ratio of Biotin-Ahx-Ub-VS probe labelling

Sequence of USP34 (Q70CQ2 whole entry, the tested form may be a part): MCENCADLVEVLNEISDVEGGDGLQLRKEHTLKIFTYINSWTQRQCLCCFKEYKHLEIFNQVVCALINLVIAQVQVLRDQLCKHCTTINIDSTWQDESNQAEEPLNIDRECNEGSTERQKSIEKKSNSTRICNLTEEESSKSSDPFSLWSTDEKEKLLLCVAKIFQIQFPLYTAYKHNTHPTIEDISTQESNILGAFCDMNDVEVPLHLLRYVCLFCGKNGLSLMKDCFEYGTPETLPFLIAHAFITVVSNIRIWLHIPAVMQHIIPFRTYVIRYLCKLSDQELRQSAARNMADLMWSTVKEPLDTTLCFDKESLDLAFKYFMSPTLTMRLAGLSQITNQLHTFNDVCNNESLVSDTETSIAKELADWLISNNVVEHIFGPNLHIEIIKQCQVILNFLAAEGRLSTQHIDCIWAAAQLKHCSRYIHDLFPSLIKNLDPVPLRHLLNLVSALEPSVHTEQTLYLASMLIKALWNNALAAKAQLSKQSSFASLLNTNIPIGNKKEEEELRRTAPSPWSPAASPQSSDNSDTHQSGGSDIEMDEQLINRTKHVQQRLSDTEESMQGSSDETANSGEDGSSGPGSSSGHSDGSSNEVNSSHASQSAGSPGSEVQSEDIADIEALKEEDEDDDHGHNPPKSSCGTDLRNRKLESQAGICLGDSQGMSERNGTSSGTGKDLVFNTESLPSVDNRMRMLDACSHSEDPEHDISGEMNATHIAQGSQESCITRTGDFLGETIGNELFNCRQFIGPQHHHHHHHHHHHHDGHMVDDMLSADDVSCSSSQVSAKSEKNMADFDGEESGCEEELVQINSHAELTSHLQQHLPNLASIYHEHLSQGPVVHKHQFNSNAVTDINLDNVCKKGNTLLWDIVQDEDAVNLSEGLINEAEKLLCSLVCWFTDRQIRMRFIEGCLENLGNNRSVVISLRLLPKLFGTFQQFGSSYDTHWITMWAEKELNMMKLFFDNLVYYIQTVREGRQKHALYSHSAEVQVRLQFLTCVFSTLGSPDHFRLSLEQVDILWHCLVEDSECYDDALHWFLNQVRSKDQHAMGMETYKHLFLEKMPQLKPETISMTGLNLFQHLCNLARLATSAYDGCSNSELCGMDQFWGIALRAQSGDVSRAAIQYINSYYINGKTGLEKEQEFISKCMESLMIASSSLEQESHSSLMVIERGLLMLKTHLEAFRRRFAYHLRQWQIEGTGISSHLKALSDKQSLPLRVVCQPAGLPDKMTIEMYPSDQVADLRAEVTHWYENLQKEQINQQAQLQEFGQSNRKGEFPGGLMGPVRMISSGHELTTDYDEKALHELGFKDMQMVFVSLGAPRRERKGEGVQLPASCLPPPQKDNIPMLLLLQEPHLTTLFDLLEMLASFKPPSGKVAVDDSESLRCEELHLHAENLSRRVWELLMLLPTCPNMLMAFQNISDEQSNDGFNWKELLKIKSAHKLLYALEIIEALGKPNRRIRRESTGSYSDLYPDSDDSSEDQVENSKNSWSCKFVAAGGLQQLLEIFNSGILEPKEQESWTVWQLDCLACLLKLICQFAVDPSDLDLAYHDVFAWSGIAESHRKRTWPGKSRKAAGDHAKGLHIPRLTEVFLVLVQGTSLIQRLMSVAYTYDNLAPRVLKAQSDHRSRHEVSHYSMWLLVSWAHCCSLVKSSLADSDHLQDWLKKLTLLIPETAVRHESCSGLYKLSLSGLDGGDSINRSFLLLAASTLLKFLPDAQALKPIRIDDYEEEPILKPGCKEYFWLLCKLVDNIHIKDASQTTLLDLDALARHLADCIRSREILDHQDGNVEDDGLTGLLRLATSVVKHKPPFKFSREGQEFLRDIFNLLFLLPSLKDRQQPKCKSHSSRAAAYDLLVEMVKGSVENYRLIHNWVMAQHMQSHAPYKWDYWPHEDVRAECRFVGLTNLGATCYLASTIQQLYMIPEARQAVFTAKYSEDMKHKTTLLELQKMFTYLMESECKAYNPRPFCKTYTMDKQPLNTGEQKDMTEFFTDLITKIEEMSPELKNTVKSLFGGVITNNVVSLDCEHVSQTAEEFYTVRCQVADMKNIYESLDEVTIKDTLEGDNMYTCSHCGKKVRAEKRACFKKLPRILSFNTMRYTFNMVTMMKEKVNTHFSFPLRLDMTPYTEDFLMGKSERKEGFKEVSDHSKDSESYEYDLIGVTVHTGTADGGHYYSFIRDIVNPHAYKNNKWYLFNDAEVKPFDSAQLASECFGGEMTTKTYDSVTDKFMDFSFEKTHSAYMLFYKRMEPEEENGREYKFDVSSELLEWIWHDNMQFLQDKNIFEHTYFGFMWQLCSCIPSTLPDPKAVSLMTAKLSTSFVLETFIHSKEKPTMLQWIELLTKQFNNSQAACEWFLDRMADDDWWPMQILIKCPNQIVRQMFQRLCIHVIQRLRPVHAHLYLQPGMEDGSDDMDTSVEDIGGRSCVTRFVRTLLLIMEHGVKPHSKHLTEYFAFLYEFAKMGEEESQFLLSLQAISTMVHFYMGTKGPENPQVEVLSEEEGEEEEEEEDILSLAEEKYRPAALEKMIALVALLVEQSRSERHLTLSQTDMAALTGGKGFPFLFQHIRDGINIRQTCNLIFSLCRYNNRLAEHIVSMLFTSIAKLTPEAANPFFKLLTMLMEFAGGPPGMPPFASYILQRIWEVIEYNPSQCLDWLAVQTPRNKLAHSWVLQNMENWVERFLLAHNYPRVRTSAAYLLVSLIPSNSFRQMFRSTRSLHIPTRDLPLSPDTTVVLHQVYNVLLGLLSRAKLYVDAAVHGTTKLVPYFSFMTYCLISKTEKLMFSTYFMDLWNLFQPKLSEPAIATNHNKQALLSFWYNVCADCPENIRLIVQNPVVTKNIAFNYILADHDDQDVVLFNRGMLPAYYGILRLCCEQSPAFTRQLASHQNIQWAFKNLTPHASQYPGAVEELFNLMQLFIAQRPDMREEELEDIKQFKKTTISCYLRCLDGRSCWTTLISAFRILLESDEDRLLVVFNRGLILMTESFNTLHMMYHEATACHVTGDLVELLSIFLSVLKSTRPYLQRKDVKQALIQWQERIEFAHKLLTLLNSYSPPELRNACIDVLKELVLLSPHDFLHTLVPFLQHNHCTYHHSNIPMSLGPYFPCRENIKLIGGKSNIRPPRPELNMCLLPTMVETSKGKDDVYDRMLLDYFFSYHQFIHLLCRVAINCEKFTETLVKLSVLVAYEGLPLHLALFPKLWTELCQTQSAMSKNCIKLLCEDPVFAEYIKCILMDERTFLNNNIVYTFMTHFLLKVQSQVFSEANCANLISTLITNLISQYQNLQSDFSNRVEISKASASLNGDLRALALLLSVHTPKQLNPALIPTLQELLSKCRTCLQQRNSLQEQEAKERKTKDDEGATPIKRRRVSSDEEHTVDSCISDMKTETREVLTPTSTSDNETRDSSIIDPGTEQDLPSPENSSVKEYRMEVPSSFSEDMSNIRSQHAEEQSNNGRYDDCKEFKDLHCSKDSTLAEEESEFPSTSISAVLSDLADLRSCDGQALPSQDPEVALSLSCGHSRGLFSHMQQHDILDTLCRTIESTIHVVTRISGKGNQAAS

CCN(Cc1ccc(C#N)cc1F)C(=O)CCl
inactive: USP34 -0.454 | USP36 -0.0792 | USP38 -0.292 | USP39 -0.0856 | USP4 -0.105

Reference: the supplement of paper PMC11732987, “Enantioselective OTUD7B fragment discovery through chemoproteomics screening and high-throughput optimisation” (Communications Chemistry, 2025)
